Reference: PubChem BioAssay (Tox21)
Several values for one entry are separate records, joined by “and”; a condition that tells them apart may be missing. Equal values may be shown once. Results filed as inconclusive are left out. A call without a number means that no potency is given here. The source holds several records for some structures; these can differ, active in one and inactive in another. Activity calls are given as the source filed them. Unless noted, the call rests on the fitted dose curve; in most records, active means well fitted curve in the direction sought with a large enough effect in the repeat runs; inconclusive means weak or mixed curves; inactive means no such curve, though single readings can be large; an effect the other way counts as inactive or inconclusive.

Legend:
[1] = A CellTox Green Cytotoxicity Assay to monitor cytotoxicity in HEK293 cells - 32 hour (AID 1224881); further: nearly all actives have a fitted effect of over 40% in size; further: potency means the concentration at half of the fitted maximal effect
In short: (§1)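 Homogeneous no-lysis format: HEK293 cell suspension mixed with CellTox Green reagent, seeded, incubated 5 h at 37 C/5% CO2, then dosed by pintool with compound in DMSO.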

[2] = A CellTox Green Cytotoxicity Assay to monitor cytotoxicity in HepG2 cells - 0 hour (AID 1224882); further: nearly all actives have a fitted effect of over 35% in size
In short: (§2)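 Fluorescent DNA-binding dye, 600 HepG2 cells/well, 5 h preincubation then compound in DMSO; same plates read at 0–40 h, 37 C.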

[3] = A CellTox Green Cytotoxicity Assay to monitor cytotoxicity in HepG2 cells - 32 hour (AID 1224883); further: nearly all actives have a fitted effect of over 50% in size
In short: as §2

[4] = A CellTox Green Cytotoxicity Assay to monitor cytotoxicity in HEK293 cells - 8 hour (AID 1224884); further: nearly all actives have a fitted effect of over 35% in size
In short: as §1

[5] = qHTS RealTime-Glo MT Cell Viability Assay in HepG2 cells - 16 hour (AID 1224885); further: nearly all actives have a fitted effect of over 50% in size
In short: (§3)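 qHTS, HepG2, 600 cells/well, RealTime-Glo (NanoLuc + prosubstrate) added with cells; 5 h preincubation; DMSO compound addition; 37 C; luminescence at 0/8/16/24/32/40 h.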

[6] = qHTS RealTime-Glo MT Cell Viability Assay in HEK293 cells - 24 hour (AID 1224886); further: top concentration of the series differs between compounds; nearly all actives have a fitted effect of over 50% in size
In short: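 Assay medium contained NanoLuc luciferase plus cell-permeant prosubstrate, added with HEK293 cells at 600 cells/well. After 5 h at 37 C/5% CO2 compounds were added; plates stayed at 37 C for 40 h with serial luminescence reads.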

[7] = qHTS RealTime-Glo MT Cell Viability Assay in HEK293 cells - 8 hour (AID 1224887); further: top concentration of the series differs between compounds; nearly all actives have a fitted effect of over 50% in size
In short: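 Measured as luminescence from the same continuously cultured HEK293 wells at successive time points (0, 8, 16, 24, 32, 40 h) after compound addition. Reagent present from seeding; dosing at 5 h; incubation 37 C.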

[8] = A CellTox Green Cytotoxicity Assay to monitor cytotoxicity in HEK293 cells - 16 hour (AID 1224888); further: nearly all actives have a fitted effect of over 35% in size
In short: as §1

[9] = qHTS RealTime-Glo MT Cell Viability Assay in HepG2 cells - 0 hour (AID 1224889); further: nearly all actives have a fitted effect of over 50% in size
In short: as §3

[10] = A CellTox Green Cytotoxicity Assay to monitor cytotoxicity in HepG2 cells - 8 hour (AID 1224890); further: nearly all actives have a fitted effect of over 45% in size
In short: as §2

[11] = qHTS assay to identify small molecule antagonists of the estrogen receptor alpha (ER-alpha) signaling pathway using the BG1 cell line in the presence of 0.1 nM 17-beta-estradiol - cell viability counter screen (AID 1259241); further: nearly all actives have a fitted effect of over 40% in size
In short: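 VM7Luc4E2 cells (endogenous ER-alpha, 4×ERE-luciferase), hormone-starved 5 days in charcoal-stripped FBS, were treated with compounds plus 0.1 nM 17beta-estradiol for 22 hr at 37C; viability read in same wells as CellTiter-Fluor live-cell protease fluorescence.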

[12] = qHTS assay to identify small molecule antagonists of the androgen receptor (AR) signaling pathway using the MDA cell line in the presence of 0.5 nM R1881 - cell viability counter screen (AID 1259242); further: nearly all actives have a fitted effect of over 45% in size
In short: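 Human breast carcinoma MDA-kb2 cells, cultured without CO2, receive compounds alongside 0.5 nM (final) R1881 agonist. After 16 hr at 37C, viability is taken as live-cell protease signal.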

[13] = target: Estrogen receptor (Homo sapiens) (UniProt P03372); test: qHTS assay to identify small molecule antagonists of the estrogen receptor alpha (ER-alpha) signaling pathway using the BG1 cell line in the presence of 0.1 nM 17-beta-estradiol (AID 1259244); further: nearly all actives have a fitted effect of over 50% in size
In short: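 Seeding of stripped-serum-adapted VM7Luc4E2 cells, 24 h attachment, compound transfer, then 0.1 nM final 17beta-estradiol; after 22 h incubation, ONE-Glo reagent and luminescence reading.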

[14] = qHTS assay to identify small molecule phospholipidosis (PLD) inducers (AID 1259344; active means well fitted curve in the direction sought with a large enough effect; an effect the other way counts as inactive or inconclusive)
In short: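 After 4 h attachment on collagen I, HepG2 cells were dosed with compound alongside LipidTOX Red, kept 24 h at 37 C, fixed, and imaged for lamellar phospholipid pits.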

[15] = qHTS assay to identify small molecule HDAC inhibitors (AID 1259364); further: potency means the concentration at half of the fitted maximal effect;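 further: wild-type HCT-116 cells with endogenous class I/II HDAC activity; nearly all actives have a fitted effect of over 45% in size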
In short: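 After a 2 hr compound incubation (37C, 5% CO2), HCT-116 cells seeded at 1,500/well the day before received HDAC-Glo reagent; signal read as luminescence after 30 min at room temperature.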

[16] = qHTS assay to identify small molecule HDAC inhibitors - cell viability counter screen (AID 1259365)
In short: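 Wild-type HCT-116 cells were seeded at 1,500 per well, incubated overnight at 37 C, then exposed to compounds in DMSO for 2hr. Viability was read by CellTiter-Glo luminescence after 30min at room temperature.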

[17] = qHTS assay to identify small molecule agonists of the sonic hedgehog signaling (Shh) pathway - cell viability counter screen (AID 1259366); further: nearly all actives have a fitted effect of over 50% in size; further: potency means the concentration at half of the fitted maximal effect
In short: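 NIH/3T3-derived 3T3 Gli1-Luc cells (stable Gli1-responsive firefly luciferase reporter) were seeded, rested 4 hr at 37 C/5% CO2, then exposed to compounds in DMSO for 24 hr; viability was read by CellTiter-Fluor fluorescence in the same wells.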

[18] = qHTS assay to identify small molecule antagonists of the sonic hedgehog signaling (Shh) pathway - cell viability counter screen (AID 1259367); further: nearly all actives have a fitted effect of over 55% in size; further: potency means the concentration at half of the fitted maximal effect
In short: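 Conditioned medium drove Shh signaling in 3T3 Gli1-Luc cells exposed to compounds at 37C and 5% CO2. Viability was determined from CellTiter-Fluor fluorescence, with reagent incubated 1 hr after 23 hr of treatment.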

[19] = qHTS assay to identify small molecule agonists of the sonic hedgehog signaling (Shh) pathway (AID 1259368; calls by dose curve; further: series mostly up to about 92 µM; nearly all actives have a fitted effect of over 15% in size)
In short: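 Stable NIH/3T3 Gli1-Luc reporter clone; 24 hr cpd exposure after a 4 hr settling period; luminescence endpoint.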

Chain of Estrogen receptor (Homo sapiens) (P03372 whole entry, looked up): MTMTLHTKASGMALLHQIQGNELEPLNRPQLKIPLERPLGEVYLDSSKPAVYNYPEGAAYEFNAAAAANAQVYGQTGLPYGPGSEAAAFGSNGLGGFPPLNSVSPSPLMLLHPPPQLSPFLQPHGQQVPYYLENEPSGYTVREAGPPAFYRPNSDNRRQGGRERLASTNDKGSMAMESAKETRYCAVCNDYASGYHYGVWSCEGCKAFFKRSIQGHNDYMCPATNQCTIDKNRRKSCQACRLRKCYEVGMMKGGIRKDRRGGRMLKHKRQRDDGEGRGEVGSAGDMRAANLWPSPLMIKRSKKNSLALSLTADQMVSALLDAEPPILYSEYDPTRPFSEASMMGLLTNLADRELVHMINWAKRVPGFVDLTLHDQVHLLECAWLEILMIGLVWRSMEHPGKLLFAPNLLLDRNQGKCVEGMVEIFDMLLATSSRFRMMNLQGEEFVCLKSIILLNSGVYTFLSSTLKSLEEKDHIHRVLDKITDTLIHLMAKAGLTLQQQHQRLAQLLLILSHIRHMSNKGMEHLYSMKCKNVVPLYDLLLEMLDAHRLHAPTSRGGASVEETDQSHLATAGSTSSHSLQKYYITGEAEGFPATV

SMILES	Potency [1]	Potency [2]	Potency [3]	Potency [4]	Potency [5]	Potency [6]	Potency [7]	Potency [8]	Potency [9]	Potency [10]	Potency [11]	Potency [12]	Potency [13]	Potency [14]	Potency [15]	outcome [16]	Potency [17]	Potency [18]	Potency [19]
CC(=O)Oc1c(C)c(C)c2c(c1C)CC[C@@](C)(CCC[C@H](C)CCC[C@H](C)CCCC(C)C)O2	inactive	inactive	inactive	inactive	inactive	inactive	inactive	inactive	inactive	inactive	inactive	inactive	inactive	inactive	inactive	inactive	inactive	inactive	–
Nc1ccc2c(c1)C(=O)c1ccccc1C2=O	inactive	inactive	inactive	inactive	inactive	inactive	inactive	inactive	inactive	inactive	inactive	inactive	inactive	–	951 nM (active) and 770 nM (active)	inactive	inactive	inactive	–
CN(C)C	inactive	inactive	inactive	inactive	inactive	inactive	inactive	inactive	inactive	inactive	inactive	inactive	inactive	–	inactive	inactive	inactive	inactive	–
C1CN(SSN2CCOCC2)CCO1	48.5 µM (active) and inactive	inactive	inactive	inactive	inactive	inactive	inactive	inactive	inactive	inactive	inactive	inactive	inactive	–	inactive	inactive	53.9 µM (active) and 48.6 µM (active)	48.1 µM (active) and 61.1 µM (active)	–
NCCS(=O)(=O)O	inactive	inactive	inactive	inactive	inactive	inactive	inactive	inactive	inactive	inactive	inactive	inactive	inactive	inactive	inactive	inactive	inactive	22.5 µM (active) and inactive	inactive
CCC(Cc1c(I)cc(I)c(N)c1I)C(=O)O (configuration not stated)	inactive	inactive	inactive	inactive	inactive	inactive	inactive	–	inactive	inactive	inactive	inactive	inactive	inactive	inactive	inactive	inactive	inactive	inactive
CC(=O)OC(C)C	inactive	inactive	inactive	inactive	inactive	inactive	inactive	–	inactive	inactive	inactive	inactive	inactive	–	inactive	inactive	inactive	inactive	–
